# Reference: PubChem BioAssay (NCATS)
# Inconclusive results are not listed. Unmarked numbers belong to inactive results. The source made the active and inactive calls. The call rests on the fitted dose curve; in most records, active means well fitted inhibition curve with a large enough effect; inconclusive means small, poorly fitted or top-dose-only effect; inactive means flat fitted curve, though single readings scatter. Peptide text beside a SMILES is read from it.
# System: PC26
# Assay: qHTS profiling for inhibitors of Plasmodium falciparum proliferation (AID 504749); further: nearly all actives have a fitted effect of over 60% in size;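 on activity, negative = inhibition: 0% = DMSO vehicle and full inhibition = artemisinin control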
# Details: P. falciparum in erythrocytes, SYBR Green DNA, 72 h; series mostly up to 12.8 µM; activity, negative = inhibition: at the top concentration
# Procedure, shortened: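 SYBR Green fluorescence of parasite DNA, read after lysis and overnight dark incubation, measured growth over 72 h in erythrocyte culture at 0.3% parasitemia and 2.5% hematocrit. Data normalised to DMSO and 0.29 uM artemisinin, with plate-drift correction.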
# Potency means the concentration at half of the fitted maximal effect.
SMILES,"activity, negative = inhibition",Potency
CN(C)CCCOC1C(C(O)CO)OC2OC(C)(C)O[C@@H]21 (some centres not stated),4.89% [at 28.7 µM],
CCC(C)C(=O)OC1CCC=C2C=CC(C)C(CCC3CC(O)CC(=O)O3)[C@@H]21 (some centres not stated),5.52% [at 28.7 µM],
CC(=O)OC1CCC2C3CCc4cc(O)ccc4C3CCC12C (configuration not stated),0.667% [at 28.7 µM],
CC[C@@]12CCCN3CCc4c(n(c5ccccc45)[C@](O)(C(=O)OC)C1)C32 (some centres not stated),-0.19% [at 28.7 µM],
NC(C(=O)O)[C@@H]1CC(Cl)=NO1 (some centres not stated),,1.9 µM (active)
CN1CC(=O)N=C1N,-9.78% [at 28.7 µM],
OCC1OC([S-])[C@H](O)C(O)C1O.[Au+] (some centres not stated),-9.42% [at 28.7 µM],
CC(C)C1CCC(C(=O)NC(Cc2ccccc2)C(=O)O)CC1 (configuration not stated),-0.145% [at 28.7 µM],
CCC(CCC(C)C1CCC2C3CC=C4CC(O)CC[C@@]4(C)C3CC[C@@]12C)C(C)C (some centres not stated),9.23% [at 28.7 µM],
C[C@]12CCC(=O)C=C1CCC1C2C(=O)C[C@]2(C)C1CC[C@]2(O)C(=O)CO (some centres not stated),-1.42% [at 28.7 µM],
OCC1O[C@H](OC2C(CO)O[C@@](O)(CO)C2O)C(O)C(O)C1O (some centres not stated),-2.33% [at 28.7 µM],
CC1(C)OC2CO[C@]3(COS(N)(=O)=O)OC(C)(C)OC3C2O1 (some centres not stated),3.28% [at 28.7 µM],
CC1(C)OC2CC(=O)OC[C@@]23C1CC(=O)[C@]1(C)C3CC[C@@]2(C)C(c3ccoc3)OC(=O)C3O[C@@]321 (some centres not stated),-6.07% [at 28.7 µM],
COC1C=CO[C@@]2(C)Oc3c(C)c(O)c4c(O)c(c5c(nc6cc(C)ccn65)c4c3C2=O)NC(=O)/C(C)=C\C=CC(C)C(O)[C@@H](C)C(O)C(C)[C@@H](OC(C)=O)C1C (some centres not stated),,1.2 µM (active)
COC(=O)C(Cc1ccccc1)NC(=O)C(N)CC(=O)O (stereo not drawn) (H-Asp-Phe-OMe; configuration not given here),-2.61% [at 28.7 µM],
C[C@]12C=CC(=O)C=C1CCC1C2C(O)C[C@]2(C)C1CC[C@]2(O)C(=O)CO (some centres not stated),4.2% [at 28.7 µM],

SMILES,"activity, negative = inhibition",Potency
CC1(C)S[C@H]2C(NC(=O)[C@@H](N)c3ccc(O)cc3)C(=O)N2[C@@H]1C(=O)O (some centres not stated),3.31% [at 28.7 µM],
CC(C)=CCC[C@](C)(O)C1CC=C(C)CC1 (some centres not stated),2.27% [at 28.7 µM],
C[C@]1(c2ccccc2)OC(C(=O)O)=CC1=O,14.1% [at 28.7 µM],
CC(=O)N[C@H](CC(C)C)C(=O)O,0.447% [at 28.7 µM],
COc1ccc2cc(C(C)CO)ccc2c1 (configuration not stated),4.18% [at 28.7 µM],
COC1C=CO[C@@]2(C)Oc3c(C)c(O)c4c(O)c(c(C=NN5CCN(C)CC5)c(O)c4c3C2=O)NC(=O)/C(C)=C\C=CC(C)C(O)[C@@H](C)C(O)C(C)[C@H](OC(C)=O)C1C (some centres not stated),,1.07 µM (active)
CC1CCC(C(C)C)C(=O)C1 (configuration not stated),-11.6% [at 28.7 µM],
CNC1CC(N)[C@H](O)[C@@H](O[C@@H]2OC(CO)C3OC4(OC(C(N)CO)C(O)C(O)C4O)O[C@@H]3[C@H]2O)C1O (some centres not stated),1.48% [at 28.7 µM],
CCCC(=O)O[C@]1(C(=O)CO)CCC2[C@@H]3CCC4=CC(=O)CC[C@]4(C)C3C(O)C[C@]21C (some centres not stated),-2.16% [at 28.7 µM],
CC(=O)[C@]1(O)CCC2C3C=C(Cl)C4=CC(=O)C5CC5[C@@]4(C)C3CC[C@]21C (some centres not stated),7.42% [at 28.7 µM],
CC(=O)N[C@@H]1C(O)OC(CO)C(O)C1O (some centres not stated),1.52% [at 28.7 µM],
C/C1=C2N=C(/C=C3N=C(/C(C)=C4\[N-]C(C)(C5N=C1C(C)(CCC(=O)NCC(C)OP(=O)([O-])O[C@H]1C(O)C(n6cnc7cc(C)c(C)cc76)O[C@@H]1CO)C5CC(N)=O)C(C)(CC(N)=O)C4CCC(N)=O)C(C)(CC(N)=O)C\3CCC(N)=O)C(C)(C)C/2CCC(N)=O.[CH2-]C1OC(n2cnc3c(N)ncnc32)C(O)C1O.[Co] (some centres not stated),-12.1% [at 28.7 µM],
O=C1OC(CO)C(O)C(O)C1O (configuration not stated),-1.26% [at 28.7 µM],
CNC1C(OC2C(O[C@@H]3C(O)C(O)[C@@H](N=C(N)N)C(O)C3N=C(N)N)OC(C)[C@@]2(O)CO)OC(CO)C(O)C1O (some centres not stated),3.18% [at 28.7 µM],
COc1cc(C2c3cc4c(cc3C(O[C@@H]3OC5COC(c6cccs6)OC5C(O)C3O)C3COC(=O)C23)OCO4)cc(OC)c1O (some centres not stated),,3.79 µM (active)
Nc1nc2ncc(CNc3ccc(C(=O)NC(CCC(=O)O)C(=O)O)cc3)nc2c(=O)[nH]1 (configuration not stated),4.26% [at 28.7 µM],
